# Out of some 5,600 compounds screened, about 390 (7%) showed an effect of 50% or more. The entries come from a sample that favours strong results as a whole.
# Target: T1, Protein deacetylase HDAC6 (Homo sapiens) (UniProt Q9UBN7)
# T1 sequence (whole entry): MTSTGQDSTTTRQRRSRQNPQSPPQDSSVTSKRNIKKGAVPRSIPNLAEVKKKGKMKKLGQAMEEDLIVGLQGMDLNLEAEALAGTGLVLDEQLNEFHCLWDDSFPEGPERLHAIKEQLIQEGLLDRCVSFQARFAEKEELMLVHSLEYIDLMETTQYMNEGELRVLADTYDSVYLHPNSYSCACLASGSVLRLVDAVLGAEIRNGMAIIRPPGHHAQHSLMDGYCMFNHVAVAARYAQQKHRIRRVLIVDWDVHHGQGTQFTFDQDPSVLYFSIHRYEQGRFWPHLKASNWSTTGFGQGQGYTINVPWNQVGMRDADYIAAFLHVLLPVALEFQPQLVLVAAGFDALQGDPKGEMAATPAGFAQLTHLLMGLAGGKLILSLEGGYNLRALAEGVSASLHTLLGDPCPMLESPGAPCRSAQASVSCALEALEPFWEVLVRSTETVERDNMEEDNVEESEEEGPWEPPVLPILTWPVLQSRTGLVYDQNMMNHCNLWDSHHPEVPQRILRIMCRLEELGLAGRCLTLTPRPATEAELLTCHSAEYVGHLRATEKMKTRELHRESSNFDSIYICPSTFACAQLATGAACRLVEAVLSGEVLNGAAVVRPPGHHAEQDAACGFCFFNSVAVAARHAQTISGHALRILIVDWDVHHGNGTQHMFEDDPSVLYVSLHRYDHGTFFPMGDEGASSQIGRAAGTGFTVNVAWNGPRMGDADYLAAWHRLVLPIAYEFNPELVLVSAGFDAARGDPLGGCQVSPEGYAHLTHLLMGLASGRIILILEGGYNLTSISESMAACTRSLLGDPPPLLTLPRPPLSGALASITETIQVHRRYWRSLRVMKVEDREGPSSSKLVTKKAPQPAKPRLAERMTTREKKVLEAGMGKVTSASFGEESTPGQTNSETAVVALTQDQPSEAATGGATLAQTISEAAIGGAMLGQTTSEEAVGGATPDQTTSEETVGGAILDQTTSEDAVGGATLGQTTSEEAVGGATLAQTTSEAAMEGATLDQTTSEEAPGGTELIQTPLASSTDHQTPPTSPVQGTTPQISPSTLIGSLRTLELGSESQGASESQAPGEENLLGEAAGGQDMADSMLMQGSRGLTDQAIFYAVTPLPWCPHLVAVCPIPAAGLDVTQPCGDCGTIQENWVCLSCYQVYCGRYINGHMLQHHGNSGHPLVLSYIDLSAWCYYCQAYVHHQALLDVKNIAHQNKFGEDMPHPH
# Conditions: at 10 µM
row,Structure (SMILES),inhibition [%]
1,O=c1cc(-c2cccc3c2Sc2ccccc2S3)oc(N2CCOCC2)c1,82.8
2,CN(C)/C=N/c1c(I)cc(I)c(CCC(=O)O)c1I,6.5
3,CCOC(=O)C1=C(C)NC(=S)NC1c1cccc(O)c1 (stereo unspecified),7.87
4,COc1ccncc1C(=O)NC(=O)Nc1ccc(-c2ccccc2)c(C(F)(F)F)c1,9.55
5,COc1ccc(CNC(=O)c2cc(-c3cncc(C)c3)ncc2-c2nccs2)nc1OC,8.47
6,O=C(NCC(=O)N1CCCC1)Nc1ccc2cnccc2c1,-7.55
7,Cc1ccc(NC(=O)c2ccc(CN3CCN(C)CC3)cc2)cc1Nc1nccc(-c2cccnc2)n1,36.3
8,Cn1cc(CCn2cnc(-c3cnn(C)c3)c2-c2ccc(C#N)cc2)cn1,15
9,Cc1c(F)cccc1NC(=O)Nc1ccc(Cl)c(S(=O)(=O)[C@H]2CCCNC2)c1O,36.1
10,Cc1[nH]c(/C=C2\C(=O)Nc3ccccc32)c(C)c1CCC(=O)O,30.1
11,COc1ccc2c(C)nc(Nc3nc(C)c(C)c(O)n3)nc2c1,20.5
12,CC1(C)Oc2ccc(C#N)cc2[C@@H](OC2=CC(=O)CC2)[C@@H]1O,3.84
13,Cc1c(C(=O)NN2CCOCC2)nn(-c2ccc(Cl)cc2Cl)c1-c1ccc(I)cc1,0.27
14,CC(=O)/N=c1/[nH]c(C)c(-c2ccc(Cl)c(S(=O)(=O)NCCO)c2)s1,23.4
15,COc1cccc(CCc2ccccc2OCC[C@@H]2C[C@@H](O)CN2C)c1,12.1
16,O=c1cc(-c2ccccc2)oc2cc(O)cc(O)c12,101

row,Structure (SMILES),inhibition [%]
1,CNc1cc2[nH]c(=O)n(-c3ccc(NC(=O)NS(=O)(=O)c4ccc(Cl)s4)cc3)c(=O)c2cc1F,32.7
2,N=C(N)NCCC[C@H](NC(=O)c1sccc1NS(=O)(=O)c1cccc2nsnc12)C(=O)O,-2.5
3,O=C1C[C@@H](c2ccc(O)cc2)Oc2cc(O)ccc21,-5.99
4,COc1ccc2c(c1)-c1nn(CCCN(C)C)c3ccc([N+](=O)[O-])c(c13)N2,9.03
5,NC(=O)C1=CN([C@@H]2O[C@H](COP(=O)(O)OP(=O)(O)OC[C@H]3O[C@@H](n4cnc5c(N)ncnc54)[C@H](O)[C@@H]3O)[C@@H](O)[C@H]2O)C=CC1,4.98
6,CN1CCN(C(=O)c2nc3ccc(Cl)cc3[nH]2)CC1,16.2
7,O=C(O)COc1cccc(-c2ocnc2-c2nc(-c3ccccc3)c(-c3ccccc3)o2)c1,-1.23
8,O=C1c2ccccc2-n2c1nc1ccccc1c2=O,104
9,O=C(O)CCCCCCCC(=O)O,29.8
10,COc1cc(C(C)=O)ccc1O,8.46
11,c1ccc(COCCCc2c[nH]cn2)cc1,20.5
12,CN(Cc1ccc(C(C)(C)C)cc1)Cc1cccc2ccccc12,2.21
13,Cc1ccc(F)cc1C(=O)Nc1ccc(C(=O)N2Cc3cccn3Cc3ccccc32)c(Cl)c1,-1.78
14,NC(=O)N/N=C/c1ccc(Oc2ccc(F)cc2)cc1,2.96
15,CN1CCN(C2=Nc3ccccc3Sc3ccc(Cl)cc32)CC1,29.6
